In PubChem BioAssay (Tox21):
Several values for one entry are separate records, joined by “and”; a condition that tells them apart may be missing. Equal values may be shown once. Inconclusive results are not listed. Activity calls are given as the source filed them. Unless noted, the call rests on the fitted dose curve; in most records, active means well fitted curve in the direction sought with a large enough effect in the repeat runs; inconclusive means weak or mixed curves; inactive means no such curve, though single readings can be large; an effect the other way counts as inactive or inconclusive.

Legend:
[1] = qHTS assay for small molecules that induce genotoxicity in human embryonic kidney cells expressing luciferase-tagged ATAD5 (AID 651632); further: nearly all actives have a fitted effect of over 15% in size
Summary of the method: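 Genotoxicity read-out via ATAD5-luciferase: HEK293T cells, 16 hr compound incubation at 37C, Amplite detection.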

[2] = qHTS assay for small molecule agonists of the p53 signaling pathway - cell viability (AID 651633; calls by dose curve; further: nearly all actives have a fitted effect of over 30% in size; further: potency means the concentration at half of the fitted maximal effect;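 on activity change, negative = cytotoxicity: p53RE-bla HCT reporter cells with a stable beta-lactamase p53 reporter; series mostly up to about 83 µM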)
Summary of the method: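 p53RE-bla cells, seeded at 4,000 per well and rested 5 h at 37 C/5% CO2, received compounds in DMSO for 16 h at 37 C. CellTiter-Glo was then added, and luminescence was read after 30 min at room temperature to gauge cytotoxicity.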

[3] = qHTS assay for small molecules that induce genotoxicity in human embryonic kidney cells expressing luciferase-tagged ATAD5 - cell viability (AID 651634; calls by dose curve; further: nearly all actives have a fitted effect of over 25% in size; further: potency means the concentration at half of the fitted maximal effect)
Summary of the method: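 Live-cell protease activity (CellTiter-Fluor, fluorescence) indicates viability. HEK293T cells with luciferase-tagged ATAD5; 15.5 hr compound treatment at 37C.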

[4] = qHTS assay for small molecule disruptors of the mitochondrial membrane potential - cell viability (AID 720634; calls by dose curve;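 further: human HepG2 liver cancer cells; series mostly up to about 83 µM; nearly all actives have a fitted effect of over 20% in size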)
Summary of the method: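 Human hepatoma HepG2 cells were treated for 1 hr with test chemicals, then given m-MPI dye and CellTiter-Glo. Cell viability reflects luminescence proportional to cellular ATP.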

[5] = qHTS assay to test for compound auto fluorescence at 590 nm (red) in HepG2 cells (AID 720674)
Summary of the method: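 Intrinsic compound fluorescence in the red window (Ex/Em 540/590 nm) is measured in attached HepG2 cells exposed for 1 hr, DMSO vehicle as baseline, benchmarked to Rose Bengal sodium.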

[6] = qHTS assay to test for compound auto fluorescence at 535 nm (green) in HepG2 cells (AID 720675)
[7] = qHTS assay to test for compound auto fluorescence at 460 nm (blue) in HEK293 cells (AID 720678)
Summary of the method: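 Measured: blue fluorescence (Ex 405/Em 460 nm) of compound-treated HEK293 cells, incubated overnight at 37C with 5% CO2 and scaled to triamterene equivalents.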

[8] = qHTS assay to test for compound auto fluorescence at 590 nm (red) in HEK293 cells (AID 720679)
Summary of the method: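 Using HEK293 cells at 2,000 per well, the screen added 23 nL of each compound after cell attachment and incubated overnight (37C, 5% CO2). The plate reader then captured red-label fluorescence, Ex/Em 540/590nm.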

[9] = qHTS assay for small molecule disruptors of the mitochondrial membrane potential (AID 720635); further: potency means the concentration at half of the fitted maximal effect
Summary of the method: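 HepG2 cells (2,000/well) attached overnight at 37C, then took compound for 1 hr at 37C, 5% CO2. Mito-MPS dye was added for 30 min; fluorescence was read at 490/535 nm (monomers) and 540/590 nm (aggregates).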
On the % scale 0 is the no-effect control and ±100 the full control effect.

c1cc(CCCc2ccncc2)ccn1
inactive: Potency [1] | Potency [2] | Potency [3] | Potency [4] | Potency [5] | Potency [6] | outcome [7] | Potency [8]

CCCCCCCCCCCCCCCCOS(=O)(=O)O
inactive: Potency [1] | Potency [2] | Potency [3] | Potency [4] | Potency [5] | Potency [6] | outcome [7] | Potency [8]

CO[C@@H]1[C@H](OC(=O)/C=C/C=C/C=C/C=C/C(=O)O)CC[C@]2(CO2)[C@H]1[C@@]1(C)O[C@@H]1CC=C(C)C
inactive: Potency [1] | Potency [2] | Potency [3] | Potency [4] | Potency [5] | Potency [6] | outcome [7] | Potency [8]

CCOc1ccc(N=Nc2ccc(/C=C/c3ccc(N=Nc4ccc(OCC)cc4)cc3S(=O)(=O)O)c(S(=O)(=O)O)c2)cc1
inactive: Potency [1] | Potency [2] | Potency [4] | Potency [5] | Potency [6] | outcome [7] | Potency [8]
active: Potency [3] 42.6 µM

CCC(C)(C)CC
inactive: Potency [1] | Potency [2] | Potency [3] | Potency [4] | Potency [5] | Potency [6] | outcome [7] | Potency [8]

C=C(C)C(=O)OCC
inactive: Potency [1] | Potency [2] | Potency [3] | Potency [9] | Potency [5] | Potency [6] | outcome [7] | Potency [8]

O=C(O)C(S)C(S)C(=O)O (stereo unspecified)
inactive: Potency [1] | Potency [2] | Potency [4] | Potency [9] | outcome [7] | Potency [8]

CCC(=O)O[C@]1(C(=O)CCl)[C@@H](C)C[C@H]2[C@@H]3CCC4=CC(=O)C=C[C@]4(C)[C@@]3(F)[C@@H](O)C[C@@]21C
inactive: Potency [1] | Potency [2] | Potency [4] | Potency [5] | Potency [6] | outcome [7] | Potency [8]
active: Potency [9] 23.7 µM

Brc1c2ccccc2c(Br)c2ccccc12
inactive: activation [1] 1.86% [at 8.08 µM] | activity change, negative = cytotoxicity [2] 12.3% [at 8.08 µM] | activity, negative = cytotoxicity [3] 21.9% [at 8.08 µM] | fluorescence, relative to Rose Bengal [5] 0.105% [at 3.72 µM] | fluorescence, % of fluorescein control [6] 0.0196% [at 3.72 µM] | fluorescence, % of triamterene [7] 0.364% [at 3.72 µM] | fluorescence, % of fluorescent control [8] -0.0447% [at 3.72 µM]

OC(CN1CCC(Cc2ccc(F)cc2)CC1)c1ccc(Cl)cc1 (stereo unspecified)
inactive: Potency [1] | Potency [2] | Potency [4] | Potency [5] | Potency [6] | outcome [7] | Potency [8]

C[Si](C)(CCCN)O[Si](C)(C)CCCN
inactive: Potency [1] | Potency [2] | Potency [3] | Potency [4] | outcome [7] | Potency [8]

CCOC(=O)COC(=O)c1cc(Oc2ccc(C(F)(F)F)cc2Cl)ccc1[N+](=O)[O-]
inactive: Potency [1] | Potency [2] | Potency [3] | Potency [6] | outcome [7] | Potency [8]
active: Potency [9] 61.1 µM

Clc1ccc2c(c1)CCc1cccnc1C2=C1CCNCC1
inactive: Potency [1] | Potency [2] | Potency [4] | Potency [5] | outcome [7] | Potency [8]

CCOC(=O)C1=C[C@]2(CC)CCCN3CCc4c(n1c1ccccc41)[C@@H]32
inactive: Potency [1] | Potency [2] | Potency [3] | Potency [5] | Potency [6] | outcome [7] | Potency [8]

Cc1cccc(C)c1NC(=O)CN(CC(=O)O)CC(=O)O
inactive: Potency [1] | Potency [3] | Potency [4] | Potency [9] | Potency [5] | Potency [6] | outcome [7] | Potency [8]

CN(Cc1ccc(C(C)(C)C)cc1)Cc1cccc2ccccc12
inactive: Potency [1] | Potency [3] | Potency [9] | Potency [5] | Potency [6] | outcome [7] | Potency [8]
active: Potency [2] 23.7 µM

CC(C)=CCC/C(C)=C/CC/C(C)=C/CO
active: Potency [2] 68.6 µM
inactive: Potency [1] | Potency [4] | Potency [5] | Potency [6] | outcome [7] | Potency [8]

CN(C)CCN(Cc1ccccc1)c1ccccn1
inactive: Potency [1] | Potency [2] | Potency [3] | Potency [6] | outcome [7] | Potency [8]

Cc1nn(C)c(Oc2ccccc2)c1/C=N/OCc1ccc(C(=O)OC(C)(C)C)cc1
inactive: Potency [1] | Potency [2] | Potency [3] | Potency [5] | Potency [6] | outcome [7] | Potency [8]
active: Potency [9] 17.2 µM

CN(C)CCN(Cc1ccc(Cl)cc1)c1ccccn1
inactive: Potency [1] | Potency [2] | Potency [3] | fluorescence, % of fluorescein control [6] 0.0171% [at 18.6 µM] | fluorescence, % of triamterene [7] 0.037% [at 18.6 µM] | fluorescence, % of fluorescent control [8] -0.0077% [at 18.6 µM]

O=C(Cl)c1cc(C(=O)Cl)cc(C(=O)Cl)c1
inactive: Potency [1] | Potency [2] | Potency [4] | Potency [5] | Potency [6] | outcome [7] | Potency [8]

CCCCCCCCCc1ccc(OCCOCCO)cc1
inactive: Potency [1] | Potency [4] | Potency [5] | Potency [6] | outcome [7] | Potency [8]
active: Potency [3] 18.8 µM | Potency [9] 10.6 µM and 1.44 µM

CCOC(=O)C(F)(F)F
inactive: Potency [1] | Potency [2] | Potency [3] | Potency [5] | Potency [6] | outcome [7] | Potency [8]

CC(C)(COC(=O)c1ccccc1)COC(=O)c1ccccc1
inactive: Potency [1] | Potency [2] | Potency [3] | Potency [5] | Potency [6] | outcome [7] | Potency [8]

CCc1cc(C2=C(C(=O)O)N(c3ccccc3C(F)(F)F)S(=O)(=O)c3ccccc32)cc2c1OCO2
active: Potency [9] 48 µM
inactive: Potency [1] | Potency [2] | Potency [5] | Potency [6] | outcome [7] | Potency [8]
